Several values for one entry are separate records, joined by “and”; a condition that tells them apart may be missing. Identical values can stand only once. Records with an inconclusive call do not appear. Activity calls are given as the source filed them. Unless noted, the rule behind the calls is not given here.
Experiments:
[1] = compounds altering viability of human ES cells (AID 493140); conditions: human embryonic stem cell survival screen; stronger effect = higher value;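 note: cells exposed to compounds for four days before counting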
[2] = test system: Neuropilin-2 / VEGF-C interaction (human); experiment: small molecules blocking Neuropilin-2/VEGF-C interaction – biochemical, microplate binding format, z-score (AID 743281); conditions: microplate NRP2/VEGF-C binding assay; stronger effect = lower value
[3] = test system: Aerobactin synthetase IucA (Klebsiella pneumoniae); experiment: inhibition of K. pneumoniae IucA enzyme – biochemical, Tocris library, absorbance (AID 1345561); conditions: purified IucA enzyme assay, absorbance (OD) read-out; stronger effect = lower value;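 tested at 8 µM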;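 note: 100% = enzyme without compound and 0% = no enzyme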
[4] = galactose survival enhancers in mitochondrial complex I cybrids – cell-based, galactose medium, ATP luminescence, primary screen (AID 1645843;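 active = z-score of at least 1.8 in each of two replicates, scored against plate mean and spread of sample wells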;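 note: positive z means more ATP and so rescue of galactose-driven cybrid death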); conditions: complex I mutant cybrid cells, 72 h, stronger effect = higher value
[5] = compounds altering circadian rhythm period length – cell-based, LOPAC library, luminescence reporter (AID 2774); conditions: circadian reporter cells, at 7 µM, actives lie on both sides;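 note: values are relative to mean of DMSO wells on each plate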
[6] = test system: Hepatitis C virus NS3 helicase; experiment: blockers of NS3h binding to ssDNA – biochemical, fluorescence polarization, LOPAC1280 library, primary screen (AID 687035; in the data active = inhibition above about 37%); conditions: Purified HCV NS3 helicase, Cy5-dT15 ssDNA binding fluorescence polarization; stronger effect = higher value; concentration not given here
[7] = compounds altering Cy5-DNA-NS3h complex signal – biochemical, LOPAC1280, artefact control for HCV NS3 helicase inhibitor project (AID 687037); conditions: Cy5-DNA-NS3h complex fluorescence interference counterscreen
[8] = viability loss in pontine glioma line – cell-based, JHH-DIPG-1, MIPE4.0, CellTiter-Glo, qHTS, dose response (AID 1347062; cut-off not given, nearly all actives have AC50 up to about 27 µM); conditions: JHH-DIPG-1 viability, CellTiter-Glo ATP luminescence
[9] = viability loss in pontine glioma line – cell-based, SU-DIPG-XIII, MIPE5.0, CellTiter-Glo, qHTS, dose response (AID 1347064; cut-off not given, nearly all actives have AC50 up to about 23 µM); conditions: CellTiter-Glo ATP luminescence
[10] = viability loss in pontine glioma line – cell-based, SU-DIPG-XXV, MIPE5.0, CellTiter-Glo, qHTS, dose response (AID 1347065; cut-off not given, nearly all actives have AC50 up to about 26 µM;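 note: cells exposed to compound for 48 hours before ATP readout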); conditions: CellTiter-Glo ATP luminescence
[11] = growth inhibition of DIPG cells – cell-based, MIPE4.0 library, CellTiter-Glo luminescence, qHTS (AID 1347066; cut-off not given, nearly all actives have AC50 up to about 30 µM;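 note: cells exposed to compound for 48 hours before readout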); conditions: SU-DIPG-VI viability, CellTiter-Glo ATP luminescence
[12] = JHH-DIPG-1 glioma cell viability, MIPE5.0 library, CellTiter-Glo luminescence, qHTS (AID 1347067; cut-off not given, nearly all actives have AC50 up to about 26 µM;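 note: cells exposed to compound for 48 hours before readout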); conditions: JHH-DIPG-1 glioma viability, CellTiter-Glo ATP luminescence
[13] = growth inhibition of DIPG cells – cell-based, MIPE5.0 library, qHTS (AID 1347068; cut-off not given, nearly all actives have IC50 up to about 30 µM); conditions: SU-DIPG-XXV viability
[14] = blockers of cellular phospholipid synthesis – cell-based, LOPAC library, screen 4, primary screen (AID 1347384); conditions: animal cells, phospholipid biosynthesis inhibition screen; at 10 µM
[15] = target: NAD(+) hydrolase SARM1 (Homo sapiens) (UniProt Q6SZW1); experiment: blocking NAD cleavage by SARM1 SAM-TIR – cell lysate, NAD-Glo luminescence (AID 1508614;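 active = compound whose remaining NAD level is above about 45 nM, limit read from the data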;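 note: higher remaining NAD means stronger inhibition of SARM1 NADase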); conditions: SAM-TIR HEK293T lysate NADase, at 1 µM, stronger effect = higher value
NAD(+) hydrolase SARM1 (Homo sapiens), sequence (Q6SZW1 whole entry, looked up): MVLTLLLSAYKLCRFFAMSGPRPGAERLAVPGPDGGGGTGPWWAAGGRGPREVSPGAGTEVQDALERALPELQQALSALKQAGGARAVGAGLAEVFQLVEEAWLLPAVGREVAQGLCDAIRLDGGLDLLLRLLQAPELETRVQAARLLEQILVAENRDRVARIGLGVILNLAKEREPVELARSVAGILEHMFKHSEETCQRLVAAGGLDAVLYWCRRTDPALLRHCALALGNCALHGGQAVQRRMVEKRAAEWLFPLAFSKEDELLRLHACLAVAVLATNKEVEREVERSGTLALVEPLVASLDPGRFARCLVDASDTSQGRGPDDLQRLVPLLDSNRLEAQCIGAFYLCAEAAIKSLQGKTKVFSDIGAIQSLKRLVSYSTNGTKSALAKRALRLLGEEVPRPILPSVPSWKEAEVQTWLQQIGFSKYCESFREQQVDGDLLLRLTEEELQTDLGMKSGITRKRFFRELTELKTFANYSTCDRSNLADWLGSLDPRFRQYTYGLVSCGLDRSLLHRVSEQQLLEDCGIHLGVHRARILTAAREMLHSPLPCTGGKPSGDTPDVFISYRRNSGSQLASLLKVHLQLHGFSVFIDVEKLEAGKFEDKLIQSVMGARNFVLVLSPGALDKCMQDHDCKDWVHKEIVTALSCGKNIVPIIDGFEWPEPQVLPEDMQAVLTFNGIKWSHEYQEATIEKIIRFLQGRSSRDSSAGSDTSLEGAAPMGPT

[16] = viability loss in pontine glioma line – cell-based, SU-DIPG-XIII, MIPE4.0, CellTiter-Glo, qHTS, dose response (AID 1347061; cut-off not given, nearly all actives have AC50 up to about 37 µM;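 note: cells exposed to compound for 48 hours before readout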); conditions: CellTiter-Glo ATP luminescence
[17] = viability loss in pontine glioma line – cell-based, SU-DIPG-IV, MIPE4.0, CellTiter-Glo, qHTS, dose response (AID 1347063; cut-off not given, nearly all actives have AC50 up to about 30 µM;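 note: compound exposure lasted 48 hours before the viability readout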); conditions: CellTiter-Glo ATP luminescence
[18] = target: Mitogen-activated protein kinase 7 (Homo sapiens) (UniProt Q13164); experiment: Gal4-ERK5 driven luciferase induction – cell-based, HTS, primary screen (AID 1508626;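 active = luciferase signal above three times the same-plate solvent-only control wells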;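 note: luciferase driven by Gal4-ERK5 fusion binding five Gal4 sites before minimal TATA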); conditions: HeLa Gal4-ERK5 transactivation, 18 h, at 5 µM, stronger effect = higher value
Mitogen-activated protein kinase 7 (Homo sapiens), sequence (Q13164 whole entry, looked up, the tested form may be a part): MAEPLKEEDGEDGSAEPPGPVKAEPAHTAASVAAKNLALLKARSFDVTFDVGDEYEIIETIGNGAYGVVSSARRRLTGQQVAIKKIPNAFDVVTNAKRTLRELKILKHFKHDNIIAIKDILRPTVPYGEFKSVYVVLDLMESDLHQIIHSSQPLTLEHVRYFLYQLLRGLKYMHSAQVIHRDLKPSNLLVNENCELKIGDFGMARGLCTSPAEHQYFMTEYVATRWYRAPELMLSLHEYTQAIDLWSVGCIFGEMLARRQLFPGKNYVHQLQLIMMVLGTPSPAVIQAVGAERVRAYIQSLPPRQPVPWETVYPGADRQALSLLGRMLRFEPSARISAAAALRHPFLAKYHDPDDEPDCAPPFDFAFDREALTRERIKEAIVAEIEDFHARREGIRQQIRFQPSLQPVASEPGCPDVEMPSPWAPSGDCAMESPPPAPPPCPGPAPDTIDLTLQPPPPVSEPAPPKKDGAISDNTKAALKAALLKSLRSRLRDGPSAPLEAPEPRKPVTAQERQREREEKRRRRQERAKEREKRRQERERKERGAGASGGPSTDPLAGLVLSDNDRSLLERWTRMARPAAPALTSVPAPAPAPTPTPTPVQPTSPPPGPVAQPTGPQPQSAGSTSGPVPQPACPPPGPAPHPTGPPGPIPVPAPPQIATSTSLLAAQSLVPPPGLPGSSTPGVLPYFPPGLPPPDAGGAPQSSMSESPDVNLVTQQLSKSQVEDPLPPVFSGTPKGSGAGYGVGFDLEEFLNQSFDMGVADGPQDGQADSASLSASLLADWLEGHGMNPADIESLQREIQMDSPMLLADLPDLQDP

[19] = viability loss in pontine glioma line – cell-based, SU-DIPG-XVII, MIPE5.0, CellTiter-Glo, qHTS, dose response (AID 1347060; cut-off not given, nearly all actives have AC50 up to about 26 µM;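 for AC50: cells exposed to compound for 48 hours before viability readout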); conditions: CellTiter-Glo ATP luminescence
[20] = compounds altering HSF1 focus formation in cells – imaging, Selleck Cancer Library (AID 1347162; in the data active = plate-normalised HSF1 focus index below about 0.46); conditions: human cells, HSF1 nuclear foci imaging, at 10 µM; SSMD: measured here: HSF1 foci SSMD mean; cell count: measured here: cell number; plate-normalised HSF1 focus index: stronger effect = lower value

Cc1c(C(=O)NN2CCCCC2)nn(-c2ccc(Cl)cc2Cl)c1-c1ccc(I)cc1
inactive: survival [1] 93 | z-score [2] 0.177 | remaining activity [3] 112% | z-score [4] -1.88 and -0.83

CC(C)(S)C(N)C(=O)O (centres undefined)
inactive: z-score [4] -0.255

Cc1cnc(C(=O)NCCc2ccc(S(=O)(=O)NC(=O)NC3CCCCC3)cc2)cn1
inactive: period change [5] 0.035 h | survival [1] 31.5 | inhibition [6] -1% | fluorescence ratio (interference) [7] 1 | outcome [8] | outcome [9] | outcome [10] | outcome [11] | outcome [12] | outcome [13] | outcome [14] | remaining NAD [15] 10 nM | z-score [4] 1.17 and 0.66 and 1.06

COc1c(N2C[C@@H]3CCCN[C@@H]3C2)c(F)cc2c(=O)c(C(=O)O)cn(C3CC3)c12
inactive: z-score [2] -1.5 | outcome [16] | outcome [8] | outcome [17] | outcome [9] | outcome [10] | outcome [12] | outcome [13] | remaining NAD [15] 10 nM | luciferase signal [18] 64 AU

CN(C)CCCC1(c2ccc(F)cc2)OCc2cc(C#N)ccc21 (centres undefined)
inactive: period change [5] -0.06 h | inhibition [6] -4% | fluorescence ratio (interference) [7] 1 | z-score [2] 0.0126 | remaining activity [3] 108% | outcome [17] | outcome [11] | outcome [14] | remaining NAD [15] 10 nM | luciferase signal [18] 68 AU

CCN(CC)CC#CCOC(=O)C(O)(c1ccccc1)C1CCCCC1 (centres undefined)
inactive: period change [5] -0.025 h | survival [1] 12.5 | inhibition [6] -3% | fluorescence ratio (interference) [7] 0.9 | outcome [16] | outcome [8] | outcome [17] | outcome [11] | outcome [14] | remaining NAD [15] 10 nM | luciferase signal [18] 68 AU | z-score [4] -1.22 and -1.39

COc1ccc(C[C@H](C)NC[C@@H](O)c2ccc(O)c(NC=O)c2)cc1
inactive: z-score [2] -0.584 | remaining activity [3] 116% | z-score [4] -0.475

CC(C)C[C@H](NC(=O)[C@@H](O)[C@H](N)Cc1ccccc1)C(=O)O
active: AC50 [17] 18.7 µM | AC50 [11] 20.9 µM
2.45: SSMD [20]
7080: cell count [20]
inactive: period change [5] 0.15 h | inhibition [6] -4% | fluorescence ratio (interference) [7] 1 | z-score [2] 0.0206 | remaining activity [3] 117% | outcome [19] | outcome [8] | outcome [9] | outcome [12] | outcome [13] | plate-normalised HSF1 focus index [20] 1.13 | outcome [14] | z-score [4] 0.375 and 0.725

CN/C(=C\[N+](=O)[O-])NCCSCc1csc(CN(C)C)n1
inactive: z-score [2] 0.209 | remaining NAD [15] 10 nM

NCC(O)c1ccc(O)c(O)c1 (centres undefined)
inactive: period change [5] 0.075 h | inhibition [6] -3% | fluorescence ratio (interference) [7] 0.9 | outcome [14] | z-score [4] -1.48 and -0.825

CC(C)NCC(O)c1ccc(NS(C)(=O)=O)cc1 (centres undefined)
inactive: period change [5] -0.07 h | survival [1] 2.17 | inhibition [6] -2% | fluorescence ratio (interference) [7] 1 | z-score [2] -0.291 | remaining activity [3] 91.3% | outcome [19] | outcome [8] | outcome [17] | outcome [9] | outcome [10] | outcome [11] | outcome [12] | outcome [13] | outcome [14] | remaining NAD [15] 10 nM

C[C@@H](c1ncncc1F)[C@](O)(Cn1cncn1)c1ccc(F)cc1F
inactive: z-score [2] 1.15 | outcome [16] | outcome [17] | outcome [10] | outcome [11] | outcome [12] | outcome [13] | outcome [14] | remaining NAD [15] 10 nM | z-score [4] 0.365

Cc1cccc(CCN2CCC(C(=O)c3ccc(NS(C)(=O)=O)cc3)CC2)n1
inactive: z-score [2] -0.668 | remaining activity [3] 104% | z-score [4] 0.46 and -0.045

CNCC[C@H](Oc1cccc2ccccc12)c1cccs1
inactive: z-score [2] 0.369 and 0.383 | outcome [11] | remaining NAD [15] 10 nM | luciferase signal [18] 36 AU
active: AC50 [16] 1.32 µM

CSc1nc2cc(Oc3cccc(Cl)c3Cl)c(Cl)cc2[nH]1
inactive: z-score [2] 0.432 | z-score [4] -1.88

COc1nc(C)nc(Cl)c1NC1=NCCN1
active: AC50 [19] 23.5 µM
inactive: period change [5] -0.08 h | survival [1] 21 | inhibition [6] -4% | fluorescence ratio (interference) [7] 0.9 | z-score [2] -0.63 | remaining activity [3] 93.9% | outcome [16] | outcome [8] | outcome [17] | outcome [9] | outcome [10] | outcome [11] | outcome [13] | outcome [14] | z-score [4] 0.36 and 1.01 and 0.165

O=c1[nH]c(=O)n(C2CCCO2)cc1F (centres undefined)
inactive: z-score [2] -1.02 | outcome [19] | outcome [16] | outcome [8] | outcome [17] | outcome [9] | outcome [10] | outcome [11] | outcome [12] | outcome [13] | outcome [14] | z-score [4] 1.17 and 0.3

COc1ccc2[nH]c(S(=O)Cc3ncc(C)c(OC)c3C)nc2c1 (centres undefined)
inactive: outcome [2] | outcome [12] | outcome [13] | z-score [4] 0.665

CCOC(=O)c1ccc(OC(=O)CCCCCN=C(N)N)cc1
inactive: survival [1] 18.2 | z-score [2] -0.315 | remaining activity [3] 124% | outcome [19] | outcome [16] | outcome [8] | outcome [17] | outcome [9] | outcome [11] | outcome [12] | outcome [13] | z-score [4] 0.415 and -0.085

CN1CC(=O)N2[C@H](c3ccc4c(c3)OCO4)c3[nH]c4ccccc4c3C[C@@H]2C1=O
inactive: z-score [2] 1.08 | outcome [19] | outcome [16] | outcome [8] | outcome [17] | outcome [9] | outcome [10] | outcome [11] | outcome [12] | outcome [13] | remaining NAD [15] 10 nM | luciferase signal [18] 40 AU

Source: PubChem BioAssay
